According to ChEMBL document CHEMBL3988442, “University of Dundee, Small-Polar-MMV Screening Library” (2021):
Among all 48,000 compounds or so, about 13,000 (27%) showed an effect of 50% or more. Some of the results follow.

The molecules below were run on Wolbachia pipientis (assay: Anti-Wolbachia Cell-Based Screen). Settings: 5 µM.
Format: functional
Design: scale not given: in the data most compounds retested in dose-response had high values

| Structure (SMILES) | Percent Effect [%] |
| --- | --- |
| CN(C(=O)c1ccccc1NCC(=O)O)C(C1CC1)C1CC1 | 114.3 |
| CCCN1CCN(C(=O)c2ccc3ccccc3n2)[C@H]2CS(=O)(=O)C[C@H]21 | 2.901 |
| CCCOC1CCCN(C(=O)c2csc(S(N)(=O)=O)c2)C1 (stereo not given) | 6.923 |
| CCc1ccc(C(C)NC(=O)CN(C)Cc2ccc(C)o2)cc1 (stereo not given) | 6.981 |
| c1cc(-c2n[nH]cc2-c2ccnc(N3CCCCCC3)n2)ccn1 | 91.97 |
| CCCc1nc(CN2CCN(Cc3noc(CCC)n3)CC2)no1 | 0.9498 |
| CN(Cc1noc2c1CCCC2)C(=O)C1Cc2ccccc2CN1C (stereo not given) | 9.151 |
| CCN(CC1CCCO1)S(=O)(=O)c1cc(NC(C)=O)ccc1C (stereo not given) | -4.974 |
| Cc1ccc(N2N=C(C(=O)N(C)Cc3ccco3)NCC2=O)cc1 | 2.373 |
| CC(C)C(C)(C#N)NC(=O)Cn1cc(I)cn1 (stereo not given) | 3.38 |
| CCCc1n[nH]c(C2CN(C(=O)c3n[nH]c4ccccc34)CCO2)n1 (stereo not given) | 103.5 |
| CCOc1ccc(OCc2nccc(-c3cc(C(=O)O)ccn3)n2)cc1 | -79.36 |
| Cn1cc(C(=O)CC2CCCN2C(=O)c2ccncc2F)cn1 (stereo not given) | 96.19 |
| Cc1noc(C)c1-c1cc(CCC2CN(C(=O)C(C)C)CCO2)ncn1 (stereo not given) | 137.5 |
| Cc1cccc(-c2noc([C@@H]3C[C@@H](O)CN3C3CCOCC3)n2)c1 | -7.928 |
| O=C(c1cc(-n2cccn2)ccn1)N1CCOc2ncccc21 | -22.54 |
| CC(=O)NC(c1cc(F)ccc1F)C1CC1 (stereo not given) | 0.9467 |
| CN1CCN(c2ncccn2)CC1C(N)=O (stereo not given) | 76.51 |
| COc1nn(C)cc1C(=O)NCC(=O)NCc1ccccn1 | 5.267 |
| CC(C)NC(=O)[C@@H]1C[C@H](N)CN1C(=O)c1cc2ccccc2[nH]c1=O | -13.02 |
| COCCc1noc(CN2CCCc3cccc(OC)c32)n1 | 0.4274 |
| COCCCC1CCCN(C(=O)CCc2csc(N)n2)C1 (stereo not given) | 18.03 |
| O=C(Nc1ccc(CCN2CCSCC2)cc1)NC1CC1 | -3.133 |
| O=C(O)C(F)(F)F.O=C([C@H]1CCCO1)N1CCCC2(CCN(Cc3ccncc3)C2=O)C1 (stereo not given in full) | 14.29 |
| c1cnnc(NCC2CN(CCn3cncn3)CCO2)c1 (stereo not given) | -18.76 |
| NCC(=O)N1CCCCC1c1ccc(F)cc1 (stereo not given) | -11.61 |
| CN(C)c1cc(CNC(=O)c2ccc(O)nc2)ccn1 | 121.2 |

| Structure (SMILES) | Percent Effect [%] |
| --- | --- |
| O=C(CCS(=O)(=O)C1CCCC1)N1CCCC(n2ccnc2)C1 (stereo not given) | 7.067 |
| Cc1oc(-c2ccoc2)nc1CN1CCC[C@H]1CO | 2.013 |
| Cc1cnc(N2C[C@@H]3[C@@H](C2)OCC(=O)N3CCN(C)C)nc1.O=C(O)C(F)(F)F | -6.584 |
| COc1ccccc1-c1ccnc2nc(N3CCCCC3)[nH]c(=O)c12 | 113.6 |
| O=C(CNc1cc2c(cc1Br)OCCO2)NC1CCS(=O)(=O)C1 (stereo not given) | -16.13 |
| Cn1cccc1C(=O)NS(=O)(=O)c1cnn(-c2ccccc2F)c1 | -15.01 |
| O=C(C1=CC2(CCNCC2)c2ccccc21)N1CCCC1 | -0.6834 |
| Cn1c(Cn2cccn2)nnc1C1CCN(Cc2cccnc2N)CC1 | -0.4084 |
| Cc1nn(C)c(C)c1-c1ccc(=O)n(C(C)C(=O)NC(C)(C)C)n1 (stereo not given) | 122.1 |
| CC(NC1(CNC(=O)OC(C)(C)C)CCOCC1)c1ccccc1 (stereo not given) | 3.949 |
| CCn1ncnc1C(NC(=O)CC1CCN(C(C)C)CC1)C1CC1 (stereo not given) | -0.6358 |
| CCc1c(C(=O)N2CCCC(N(C)C)C2)cnn1C(C)(C)C (stereo not given) | 105.9 |
| O=C1CC(c2ccncc2)C2(CCN(C(=O)c3ccnnc3)CC2)N1 (stereo not given) | 8.485 |
| Nc1nccnc1CC1CCCN(Cc2c[nH]c3ccccc23)C1 (stereo not given) | 102 |
| COc1ccccc1-c1nccnc1C1CCN(C(C)=O)CC1 | 137.3 |
| CCOc1ccccc1C(CC(=O)N(C)C)NC(C)=O (stereo not given) | -2.972 |
| COc1ccc(CN2C[C@@H]3CN(Cc4ccncc4)C[C@@H]3C2=O)cc1.O=C(O)C(F)(F)F.O=C(O)C(F)(F)F | -12.53 |
| O=C(NCc1cccnc1)[C@@H]1CC[C@@H]2[C@@H](CCN2c2ncc(F)cn2)O1.O=C(O)C(F)(F)F.O=C(O)C(F)(F)F | -0.1893 |
| CCCNC(=O)c1cc2c(nc1O)CCC(C)C2 (stereo not given) | 4.186 |
| Cc1ccc(CC(=O)N2CCC(Nc3ccc(C)nn3)CC2)cn1 | 105.9 |
| CCC1=N[C@@]2(CC[C@@H]3CN(Cc4ccc(C)cc4)C[C@@H]32)C(=O)N1C.O=C(O)C(F)(F)F | 81.5 |
| Cc1ccc(CS(=O)(=O)N2Cc3c(CN(C)C)nn(C)c3C2)cc1.O=C(O)C(F)(F)F | 96.76 |
| Cc1ncc(C(=O)NC2CCc3nccn3C2)c(C(C)C)n1 (stereo not given) | 126.1 |
| Fc1ccc(-c2cnc(CNC3CCc4ncnn4C3)o2)cc1 (stereo not given) | 7.148 |
| O=C(CSc1nncs1)N1CCN(Cc2ccc(Cl)s2)CC1 | -21 |
| Cn1c(=O)ccn(CC(=O)Nc2cccnc2)c1=O | 18.35 |
| CC(C)Oc1ncccc1CNC(=O)NC(C)c1cccs1 (stereo not given) | 104.4 |

| Structure (SMILES) | Percent Effect [%] |
| --- | --- |
| N#Cc1ccc(N2CCN(c3ncccn3)CC2)c(C(F)(F)F)c1 | 0.2646 |
| CCCS(=O)(=O)N1C[C@@H]2CN(Cc3ccco3)CCO[C@@H]2C1.O=C(O)C(F)(F)F | 4.107 |
| O=C(NCc1ccccc1CN1CCCC1)Nc1cccnc1 | 1.889 |
| Cc1cccc(CN2CCN(c3nc(CO)cs3)CC2)c1 | -5.528 |
| Cc1cc(NC(=O)CN(c2ccccc2)C(C)C)on1 | -6.846 |
| O=C(c1nnn(-c2ccc(C(F)(F)F)cc2)n1)N1CC(O)C1 | 9.515 |
| Cc1c(Cl)cccc1NC(=O)CN(Cc1cccnc1)C(C)C | -4.468 |
| CCN(Cc1ccncc1)C1CCCN(Cc2ccc(F)cc2OC)C1 (stereo not given) | -6.511 |
| c1cc(-c2noc([C@@H]3CCCN3C3CCC3)n2)cc(N2CCCC2)n1 | -5.247 |
| COc1ccccc1CN(Cc1nc(Cc2ccccc2)no1)C1CC1 | 122.2 |
| O=C(CN1CCc2cncnc2C1)NC1CCCCNC1=O (stereo not given) | -3.554 |
| CC(C)c1noc(CN(C)C(=O)c2ccccc2-c2nc[nH]n2)n1 | -15.19 |
| O=S(=O)(c1ccccc1)N1CCCC1c1cc[nH]n1 (stereo not given) | 100.7 |
| Cn1nc(C#N)c2c1CN(C(=O)c1c[nH]cn1)CCC2 | -11.9 |
| COCCOc1ccccc1C(=O)N1CCCCC1c1nccs1 (stereo not given) | 1.225 |
| CCn1cc(S(=O)(=O)N2CCCSc3ccccc32)cn1 | -3.262 |
| Cc1nnc(CN(Cc2ccc(Cl)c(Cl)c2)C(C)C)o1 | 6.742 |
| CC1CCN(C)c2ccccc2N1C(=O)c1ccc(=O)n(C)n1 (stereo not given) | -12.65 |
| CCN(CC)S(=O)(=O)c1ccc2c(c1)N(Cc1ccncc1)C(=O)CS2 | 122 |
| CC(C)N(C)C(=O)C1CSCN1S(=O)(=O)c1cc(Cl)ccc1Cl (stereo not given) | -2.04 |
| Cc1cccc(C(=O)N2CCCSCC2CN2CCCC2)c1 (stereo not given) | 114.9 |
| CC(=O)NC1CC(C)(C)Cc2c1cnn2-c1cccc(F)c1 (stereo not given) | 27.72 |
| CN1CCN(c2cc(CNC(=O)c3ccc(=O)[nH]n3)ccn2)CC1 | 7.081 |
| Fc1ccc(CN2CCCC(c3nnc(-c4cnccn4)o3)C2)cc1F (stereo not given) | -0.1636 |
| COC(=O)CCC(=O)N1CCC2(CN(Cc3cccc(Cl)c3)C2)C1 | 11.86 |
| COc1ccc2ccccc2c1CNCC1CCS(=O)(=O)C1.Cl (stereo not given) | 9.511 |
| CN1C[C@@H]2CC[C@H](C1)N(Cc1ccccc1OCCN1CCOCC1)C2 | -8.693 |

| Structure (SMILES) | Percent Effect [%] |
| --- | --- |
| Cc1ncsc1CCN(C)Cc1ccc(CO)o1 | -28.69 |
| CN(CCc1cn[nH]c1)Cc1nc(Cc2cccc(F)c2)no1 | -20.63 |
| Cc1nn(C)c(C)c1C1CCCN1Cc1nc(-c2ccccn2)no1 (stereo not given) | 93.92 |
| Cc1nnc([C@@H]2C[C@H]3CN(C(=O)c4c(C)noc4C)C[C@H]3O2)[nH]1.O=C(O)C(F)(F)F | -14.34 |
| CCc1nccn1C1CCCN(C(=O)c2ccn(C)c(=O)c2)C1 (stereo not given) | -5.694 |
| CCSc1cc(C(=O)N(C(C)C)C2CC2)ccn1 | -12.03 |
| COc1ccccc1C1(CNc2ccc(C(=O)N(C)C)cn2)CC1 | 4.76 |
| CCC(=O)NC1CCN(c2cccc(CC)c2)CC1 | -2.51 |
| CCC(C)CNCC1(S(C)(=O)=O)CCOCC1 (stereo not given) | -24.39 |
| CCc1ncc(CNC2CC(=O)N(CCc3cccc(Cl)c3)C2)cn1 (stereo not given) | -5.676 |
| COc1ccc(-c2noc([C@@H]3C[C@@H](O)CN3C3CCCCC3)n2)cc1 | -13.77 |
| O=C(NCc1cn2c(n1)CN(Cc1cccnc1)CC2)C1CCC1.O=C(O)C(F)(F)F.O=C(O)C(F)(F)F | -2.2 |
| O=C(CCc1ccsc1)NCC1CCN(c2ccccc2)C1 (stereo not given) | -7.68 |
| N#CC(NC(=O)c1cccc2c1OCCO2)c1ccc(F)cc1F (stereo not given) | -4.984 |
| O=C1CCC2(CCN(S(=O)(=O)c3ccccc3)CC2)N1CC1CC1 | -5.701 |
| CCn1ncc2c1C(COC)CN(Cc1nccs1)C2 (stereo not given) | 93.87 |
| CC(=O)Nc1c(C)noc1/C=C\c1ccc(C)c(S(=O)(=O)NC2CC2)c1 | 113.9 |
| CCSc1ccc(C(=O)N2CCCC2C(=O)N2CCOCC2)cn1 (stereo not given) | 144.8 |
| Cc1nn(C)cc1C(=O)N1CCCC(c2nccn2Cc2cscn2)C1 (stereo not given) | 27.14 |
| COCCOc1ncccc1CNC(=O)N1CCOCC1 | -0.8625 |
| O=C(NCc1cc(C2CC2)n(C2CCCC2)n1)C1CC1 | 118.5 |
| CC(C)C(=O)NC1CCCN(C(=O)c2ccccc2O)C1 (stereo not given) | 105 |
| COC(=O)C(CCSC)NC(=O)Cc1c(C)nn(-c2ccccc2)c1C (stereo not given) | -1.135 |
| COc1ccc(CNC[C@H]2COCc3nc4cccnc4n32)cc1 | -4.105 |
